# Source: PubChem BioAssay (EPA / NIEHS)
# The source made the active and inactive calls. Rule for the calls: active = hit-call score of the fitted dose curve at least 0.9, where 1 is the maximum; inactive = score below 0.9.
# Experiment: IUF_NPC1b_proliferation_BrdU_72hr: Leibniz Research Institute for Environmental Medicine (IUF) 72-hour Neural Progenitor Cell Bromodeoxyuridine (BrdU) Proliferation Assay (NPC1b) (AID 2284207)
# Description: IUF_NPC1 is a cell-based, multiplexed assay that uses hNPC, a human primary neural progenitor cells, with measurements taken at 72 hours after chemical dosing in a 96-well plate. Human neural progenitor cells (hNPC) are generated from human fetal brain cortex at gestational week (GW) 16-19. Grown in suspension culture and under proliferative conditions (proliferation media and growth factors), these cells represent neural progenitor cell proliferation. In the NPC1 assay, hNPC's are exposed to the test compound for 72h. Cell proliferation is assessed as an increase in sphere area using automated phase contrast imaging and as incorporation of Bromodeoxyuridine (BrdU) during DNA synthesis using a luminescence-based cell proliferation ELISA. In parallel, the cell viability is assessed using an alamar blue viability assay and the cytotoxicity using a lactate dehydrogenase dependent membrane integrity assay.IUF_NPC1b_proliferation_BrdU_72hr is one of 4 assay components measured from the IUF_NPC1 assay. It is designed to measure cell proliferation as assessed by the incorporation of Bromodeoxyuridine (BrdU) in the last 16 h of a 72 h compound exposure using a luminescence-based cell proliferation ELISA.Data from the IUF_NPC1b_proliferation_BrdU component was analyzed at the endpoint IUF_NPC1b_proliferation_BrdU in the positive analysis fitting direction relative to DMSO as the negative control and baseline of activity. Using a type of growth reporter, gain or loss-of-signal activity can be used to understand cell proliferation effects.
# After the cell expansion period, the cells are cultured for up to four weeks in which they are passaged every week. Between one to three days after passaging, depending on the size chosen for passaging, spheres at a size of 0.3 mm are used in the assay. For the assessment of neural progenitor cell proliferation, the spheres are plated in poly-Hema coated 96-well U-bottom plates filled with proliferation medium containing growth factors (EGF and FGF). One 0.25 - 0.35 mm big sphere is plated in the middle of each well. Within 3 days NPCs proliferate and grow in size. Cultivation during the test method is performed at 37C and 5% CO2 at a pH of 7.2-7.6. As a positive control, spheres are cultivated in the absence of growth factors (EGF and FGF), which dramatically reduces proliferation. Exposure starts on the plating day (day 0) and is continued over three days, without chemical renewal, until the experiment is terminated. The assay is terminated by the assessment of cell viability, cytotoxicity, and proliferation by BrdU. All endpoints are generated from the same experimental run and from each well/sphere in the 96-well plate.
Structure (SMILES),AC50,outcome
CC(CNC(=S)[S-])NC(=S)[S-].[Zn+2] (stereo unspecified),50 µM (active),–
Cc1[nH]n(C)c(=O)c1C(=O)c1ccc(C(F)(F)F)cc1S(C)(=O)=O,43.4 µM (active),–
CCCCCC(C)(CC)C(=O)NC (stereo unspecified),85.3 µM (active),–
CC(C)c1nn(C(=O)NC(C)(C)C)c(=O)n1N,2.01 µM (active),–
O=C1CC2(CCCC2)CC(=O)N1CCCCN1CCN(c2ncccn2)CC1,–,inactive
CCCCCC=C(C)C(CC)CCO (stereo unspecified),–,inactive
CCCCOCCOP(=O)(O)OCCOCCCC,–,inactive
CC(=O)N[C@@H](CC(=O)O)C(=O)O,11.7 µM (active),–
C[C@@H]1CC[C@@H](C(C)(C)O)[C@H](O)C1,8.23 µM (active),–
BrC1CC(Br)CC(Br)CC(Br)CC(Br)CC(Br)C1 (stereo unspecified),8.81 µM (active),–
C[C@@H]1CCO[C@H]2Cn3cc(C(=O)NCc4ccc(F)cc4F)c(=O)c(O)c3C(=O)N12,–,inactive
CCc1ccccc1,12.7 µM (active),–
CN(C)CCCn1cc(C2=C(c3c[nH]c4ccccc34)C(=O)NC2=O)c2ccccc21,0.263 µM (active),–
CC(=O)OC/N=[N+](\C)[O-],371 µM (active),–
F,1040 µM (active),–
CC(C)O,91.7 µM (active),–
